From PubChem BioAssay
Sampled rows, rich in hits. Any-hit rate of the full collection: about 2.8%.
IP6K1 inh: inhibitors of human IP6K1. activity change, % (series mostly up to about 58 µM). Q92551. actives 0.81% (n = 140,000). IP6K1 kinase, ADP-Glo luminescence, 2 h; hits give low values; in the data active = activity change below about -25%; also: % is scaled to controls: 0 for no effect and ±100 for the full control effect
Target sequence (Q92551 whole entry, looked up): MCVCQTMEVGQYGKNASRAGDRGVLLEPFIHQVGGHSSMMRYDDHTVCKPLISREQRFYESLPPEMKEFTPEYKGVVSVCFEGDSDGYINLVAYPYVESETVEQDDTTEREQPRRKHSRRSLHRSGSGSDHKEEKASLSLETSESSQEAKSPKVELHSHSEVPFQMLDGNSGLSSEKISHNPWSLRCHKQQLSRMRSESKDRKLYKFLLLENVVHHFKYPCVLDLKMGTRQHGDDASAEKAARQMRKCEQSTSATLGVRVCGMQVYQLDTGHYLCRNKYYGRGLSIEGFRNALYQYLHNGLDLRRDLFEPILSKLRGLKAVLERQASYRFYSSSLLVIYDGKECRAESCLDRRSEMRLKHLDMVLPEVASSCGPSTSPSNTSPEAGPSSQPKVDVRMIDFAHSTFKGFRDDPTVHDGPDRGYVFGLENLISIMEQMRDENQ
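ADP-Glo luminescence measures ADP made by human IP6K1 during a 2 h RT reaction with ATP/IP6 (mix at 1.3 mM/130 uM); top library doses 57.5 and 19.1 uM final.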
KDM5B inhibitor: inhibitors of human KDM5B histone demethylase. Q9UGL1. KDM5B demethylase, FDH-coupled NADH fluorescence (FDH is formaldehyde dehydrogenase). Potency, µM (titrated, usually from 57.7 µM), actives largely listed as inhibitors. actives 2.6% (n = 220,000). AID 1347165; active = well fitted inhibition curve with a large enough effect; inconclusive = small, poorly fitted or top-dose-only effect; inactive = no such curve, though single readings can be large or run the other way; also: potency is read from the fitted curve at half-maximal effect; 0% is about no effect; nearly all actives have a fitted effect of over 70% in size
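qHTS format, multiple compound concentrations. Buffer 50 mM HEPES pH 7.5/0.01% Tween-20; 200 nM KDM5BΔAP final; 10 min compound preincubation; substrate-mix levels 12.5 µM peptide, 25 µM α-KG, 0.25 mM NAD⁺; 30 min RT; ΔRFU.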
Numbers without * were called inactive.

`O=C(COc1ccc(F)cc1)N1CCC(c2nc(CCOCC3CC3)no2)C1` (stereo not drawn) gave IP6K1 inh 17 and KDM5B inhibitor inactive.
For O=C(c1n[nH]c2c1CCCCCC2)N1CCc2c(nc3cc(-c4ccccc4)[nH]n3c2=O)C1 the results were IP6K1 inh 54 and KDM5B inhibitor inconclusive.
`COc1ccc(NC(=O)CN(C)S(=O)(=O)c2ccc(Br)s2)cc1` gave KDM5B inhibitor inactive.
`CCn1c(CO)nnc1C1CC(NC(=O)c2oc3cc(OC)ccc3c2C)C1` (stereo not drawn) gave IP6K1 inh 94 and KDM5B inhibitor 28µM*.
Screening Cc1noc(C)c1-c1cc2cc(CN(C)C)oc2c(NCCc2ccccc2)n1 returned IP6K1 inh -16 and KDM5B inhibitor inactive.
`O=c1c(Cl)c(N2CCN(S(=O)(=O)c3ccccc3F)CC2)cnn1Cc1ccccc1` gave KDM5B inhibitor inactive.
`CN1CCC(NC[C@H]2COCc3nc4cc(F)ccc4n32)CC1` gave IP6K1 inh -2 and KDM5B inhibitor inactive.
Screening CNC(=O)CCc1ccnc(N2CCCC2)c1 returned IP6K1 inh -13 and KDM5B inhibitor inconclusive.
`Cc1nc2ccc(C(=O)NC(C(=O)O)c3c(C)n[nH]c3C)cc2[nH]1` (stereo not drawn) gave IP6K1 inh 11 and KDM5B inhibitor inactive.
`Cn1cnc2cc(-c3ccc(F)cc3)cc(C(=O)NCCc3ccccn3)c21` gave IP6K1 inh -3 and KDM5B inhibitor 28µM*.
`CCOc1cc2c(cn1)NCCN(Cc1ccccc1O)C2` gave IP6K1 inh -17 and KDM5B inhibitor 35µM*.
For O=C(Cc1c[nH]c2ncc(-c3cccc(O)c3)cc12)N1CCOCC1 the results were IP6K1 inh -17 and KDM5B inhibitor inconclusive.
For Cc1c(CC(=O)NCc2ccco2)c(=O)oc2cc(O)ccc12 the results were KDM5B inhibitor inactive.
CCC(=O)N1CCc2c(sc3ncnc(N4CCN(C)CC4)c23)C1 was read as IP6K1 inh -3 and KDM5B inhibitor inconclusive.
For CSc1ccc2cc(CN(C)CCO)c(-c3ccc(Cl)cc3)nc2c1 the results were IP6K1 inh 28 and KDM5B inhibitor 28µM*.
`COCC1(C(=O)N2C[C@@H](C(=O)O)[C@H](c3ccccc3OC)C2)CCC1` gave IP6K1 inh 13 and KDM5B inhibitor inactive.
COc1ccc(-c2cccc(C(=O)N3CCN(C(=O)Cc4ccccn4)CC3)c2)nn1 was read as IP6K1 inh -5.
For CN(C)C[C@@H]1CN(c2ccccn2)C[C@H]1NC(=O)NC(C)(C)C the results were IP6K1 inh 4 and KDM5B inhibitor 32µM*.
COc1nccnc1NC1CCN(S(=O)(=O)c2ccccc2)CC1 was read as IP6K1 inh 2 and KDM5B inhibitor 25µM*.
Screening CSCCC(NC(=O)c1ccccc1)C(=O)Nc1ccc(Br)cc1 (stereo not drawn) returned KDM5B inhibitor inactive.
Cn1ccc2c(C(=O)NCCc3cnc[nH]3)nc(-c3cnn(Cc4ccccc4)c3)cc21 was read as IP6K1 inh -6 and KDM5B inhibitor 32µM*.
N#Cc1cccc(-c2cn3c(n2)N(C(=O)CC2CCNCC2)CCC3)c1 was read as IP6K1 inh 12 and KDM5B inhibitor inconclusive.
For CCOC(=O)c1sc(-c2cc(OC)c(OC)c(OC)c2)cc1NC(=O)c1cnccn1 the results were KDM5B inhibitor inactive.
`CC1CCN(CCc2nc3c([nH]2)CC(C)(C)CNC3=O)CC1` gave IP6K1 inh -13 and KDM5B inhibitor inactive.
`COC(=O)CNC(=O)N1CCC(c2nc(CCOc3ccc(F)cc3)no2)C1` (stereo not drawn) gave IP6K1 inh 3 and KDM5B inhibitor inactive.
For CC(=O)N1CCN(C(C(=O)O)c2c[nH]c3cc(F)ccc23)CC1 (stereo not drawn) the results were KDM5B inhibitor inactive.
Screening CCc1noc(-c2ccn3c(CNC(=O)CCc4ccccc4)nnc3c2)n1 returned IP6K1 inh -1 and KDM5B inhibitor 25µM*.
For O=C1CC(c2ccccc2)N(C(=O)CNS(=O)(=O)c2cccs2)CCCCCCN1 (stereo not drawn) the results were IP6K1 inh 11 and KDM5B inhibitor inactive.
Screening CCCc1noc(-c2ccn3c(CNC(=O)c4ccc(OC)cc4)nnc3c2)n1 returned IP6K1 inh 11 and KDM5B inhibitor inconclusive.
